Among all 69,000 compounds or so, about 420 (0.61%) showed an effect of 50% or more. What follows is part of a selection rich in strong results, with near analogues and random picks from the rest.
What follows are compounds tested against T1, Histidine--tRNA ligase (Leishmania infantum) (UniProt A4I591) (assay: Leishmania infantum Histidine tRNA synthetase (LdHisRS)). Details: 30 µM.
T1 sequence (whole entry): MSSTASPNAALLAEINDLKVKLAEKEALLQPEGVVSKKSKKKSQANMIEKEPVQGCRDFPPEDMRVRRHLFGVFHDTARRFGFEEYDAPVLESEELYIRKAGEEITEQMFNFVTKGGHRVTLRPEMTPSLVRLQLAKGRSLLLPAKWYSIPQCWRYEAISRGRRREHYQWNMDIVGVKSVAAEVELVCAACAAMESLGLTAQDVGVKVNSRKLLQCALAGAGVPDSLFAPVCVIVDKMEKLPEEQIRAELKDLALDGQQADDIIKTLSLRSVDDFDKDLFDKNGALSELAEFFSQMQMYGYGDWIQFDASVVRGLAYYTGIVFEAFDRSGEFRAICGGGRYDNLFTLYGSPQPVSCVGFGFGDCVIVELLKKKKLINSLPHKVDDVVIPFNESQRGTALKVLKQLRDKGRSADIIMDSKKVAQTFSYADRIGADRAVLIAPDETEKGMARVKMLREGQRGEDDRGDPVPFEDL
Type: functional
Set-up: scale not given: in the data most compounds retested in dose-response had high values

| Compound | Percent Effect [%] |
| --- | --- |
| Cc1ccc(C(=O)N2C[C@@H]3COC[C@]3(COc3cccnc3)C2)cn1 | 7.52 |
| COc1ccccc1N1CCC(CNCc2cccc(O)c2)C1 (stereo unspecified) | 21.4 |
| O=C1NCC2(CCCN(C(=O)Cn3nc4ccccc4n3)CC2)O1 (stereo unspecified) | 6.45 |
| COC(=O)c1ccc(CNC(=O)Nc2ccc(=O)n(C)c2)cc1 | 120 |
| Cc1ccn(C)c(=O)c1NC(=O)N(C)Cc1cccc(OC(C)C)c1 | 77.5 |
| O=C1CC(c2ccccc2Br)c2sc(N3CCOCC3)nc2N1 (stereo unspecified) | 87.5 |
| COCCNc1cc(-c2ccccc2CCN)c2cc[nH]c2n1 | 4.84 |
| Cc1nccc(-c2cccc(NCC(=O)N3CCCCCCC3)c2)n1 | -19.7 |
| O=C(c1cocn1)N1C[C@@H]2CN(CC3CC3)CCO[C@@H]2C1 | 7.56 |
| CCOc1ccc2nc(CN3CCC(CNC(C)=O)C3)ccc2c1 (stereo unspecified) | 37.3 |
| CCOCCN1CCN(Cc2nnc(-c3ccco3)o2)CC1 | 8.51 |
| O=S(=O)(C1CC1)N1CCO[C@H]2[C@H](OCCN3CCCC3)CC[C@@H]21 | 15.1 |
| CC(CCc1ccccc1)NC(=O)Nc1cnn(CC(N)=O)c1 (stereo unspecified) | 24.3 |
| CC(C)OCCCNC(=O)[C@@]12CNC[C@@H]1CN(S(C)(=O)=O)C2 | -3.23 |
| CN(CC1CCCCO1)c1nc(-c2cccnc2)nc2c1CCNC2 (stereo unspecified) | 9.95 |
| CC(=O)N1C[C@@H]2CC[C@H](C1)N(C(=O)CCc1n[nH]c3c1CCCC3)C2 | 17.7 |
| CCOCCN1CCc2cncnc2C1 | 32.3 |
| CCC(C)NC(=O)c1coc(COc2cccc(F)c2)n1 (stereo unspecified) | 19.7 |
| CCC(=O)NCC(=O)Nc1c(C)cnn1Cc1cc(F)ccc1F | 14.5 |
| Cn1nc2c(cc1=O)CN(Cc1nnc(-c3ccc(F)cc3)o1)CC2 | 78.7 |
| CC(O)c1cccc(-n2c(CCC(=O)O)nc3ccccc32)c1 (stereo unspecified) | 40 |
| CCC(C#N)NC(=O)c1sccc1OC (stereo unspecified) | 10.6 |
| CSc1ccccc1CN1C[C@@H]2CC[C@H](C1)N(CC1CC1)C2=O | 21.6 |

| Compound | Percent Effect [%] |
| --- | --- |
| Cc1ccc(N(C)C2CCN(C(=O)CCc3ccco3)CC2)nn1 | 58.5 |
| Cc1cccc(C(=O)N2C[C@@H]3CCN(c4cccnc4)C[C@@H]3C2)c1 | 6.57 |
| c1cc(CN2CC[C@@H]3[C@@H](CO[C@H]3CN3CCOCC3)C2)cs1 | 18.1 |
| CN(Cc1ccco1)[C@@H]1CN(Cc2cccs2)C[C@@H]2CCCO[C@@H]21 | 5.46 |
| c1cnn(CCCO[C@@H]2CN(C3CCOCC3)[C@@H]3CCCO[C@@H]32)c1 | 15.3 |
| O=C(Nc1cccnc1)[C@H]1C[C@@H]2CN(Cc3ccc(F)cc3)C[C@H]1O2 | 10 |
| CNc1cc(-c2ccccc2CN)c2cc[nH]c2n1 | 80.7 |
| O=C1NCC(C(=O)NCc2ccccc2CN2CCOCC2)N1 (stereo unspecified) | 7.25 |
| Cc1n[nH]c(CN2CCN(Cc3ccccc3)[C@@H]3CS(=O)(=O)C[C@@H]32)n1 | 32 |
| CNc1cc(C)nc(-c2cc(NC3CCNCC3)nc3[nH]ccc23)n1 | 32.6 |
| Cc1ccc2[nH]c(CO[C@H]3CN(c4ccc(C#N)cn4)C[C@H]3F)nc2c1 | 69.4 |
| Cc1ccoc1C(=O)N1CC[C@@H]2O[C@@H](C)C[C@H]2C1 | 12.3 |
| COCC(=O)N[C@H]1C[C@H]2C(=O)NC[C@@H](CCC(=O)NC3CC3)N2C1 | 5.56 |
| CN1[C@H]2CC[C@@H]1CN(C(=O)c1nnc3n1CCCC3)CC2 | 8.89 |
| Cc1cccc(COC[C@H]2CC[C@H]3[C@H](CCN3C(=O)CC3CC3)O2)n1 | 13.9 |
| CCC[C@@H]1CN(C(=O)c2ccccc2-c2ccccc2)C[C@H]1N(C)C | 8.57 |
| COc1ccccc1CN(C)C(=O)CN1CC(n2nc(C)cc2C)C1 | 40.2 |
| Cc1ccc(-n2cc(S(=O)(=O)Nc3cccc(C(=O)O)c3C)cn2)cc1 | 13 |
| COc1cccn(CC(=O)N(C)CCCOc2c(C)cccc2C)c1=O | 110 |
| Cc1cc(N2CCOCC2)ccc1NC(C)c1nc(C(C)C)no1 (stereo unspecified) | 39.1 |
| Cc1cccc(C(=O)N2CCN(S(C)(=O)=O)[C@@H]3CS(=O)(=O)C[C@@H]32)n1 | -2.67 |
| Cc1nc(CN(C)C2CCN(Cc3nc4ccccc4s3)C2)no1 (stereo unspecified) | 25.8 |
| COc1cnc(N2CCN(C)CC2)nc1-c1ccnn1C | 13.7 |

| Compound | Percent Effect [%] |
| --- | --- |
| Cc1cccc(-c2noc(CN3CCc4nn(C)c(=O)cc4C3)n2)c1 | 87.8 |
| COc1cc2c(nn1)CCN(Cc1noc(-c3ccccc3)n1)C2 | 24 |
| COC[C@@]12CCO[C@@H]1CCN(C(=O)CCc1ccccc1Cl)C2 | 12.9 |
| CCCN(CCc1ccccn1)C(=O)CCc1cnn(C)c1 | 1.21 |
| O=C1CC[C@H](C(=O)Nc2cnn(-c3ccccc3Br)c2)N1 | 7.32 |
| N#Cc1cccc(CNCCC(=O)N2CCc3sccc3C2)c1 | 5.38 |
| CNC(=O)CN1CC[C@H]2CN(C(=O)c3ccc(C)cc3)C[C@H]2C1 | 9.72 |
| c1cnn(CCCO[C@@H]2CC[C@H]3[C@H]2OCCN3CC2CCOCC2)c1 | 13.9 |
| CC(C)NC(=O)N1CCC(c2nnc3n2CCNC3)CC1 | 74.5 |
| O=C(c1ccncc1)N1CC[C@@H]2[C@@H](CC1)OCCN2c1cccnc1 | 17.5 |
| CCN1C(=O)CO[C@@H]2CN(C(=O)C3CCOCC3)C[C@H]21 | 20.6 |
| CCn1cc(C(=O)N2C[C@H]3C[C@H](Oc4ccccc4)C[C@H]3C2)cn1 | 11.5 |
| Cc1n[nH]c(C)c1-c1cc(-c2cc[nH]c2)nc(N)c1C#N | 31.9 |
| O=C(C1=CCCC1)N1C[C@H](Oc2cccnc2)[C@H]2OCCC[C@H]21 | 3.85 |
| Cc1nn(C)c(=O)c2nn(-c3ccc(Cl)cc3)c(C)c12 | 5.5 |
| O=C(c1ccco1)N1CCO[C@@H]2CN(CC3CC3)CC[C@@H]2C1 | 26 |
| O=C1CC(c2ccc(C(=O)O)cc2)c2ncn(-c3ccc(F)cc3)c2N1 (stereo unspecified) | 81.7 |
| CCn1ncc(CN2C[C@@H]3CCCN3C[C@H]2CCSC)c1C | -58 |
| CC(=O)Nc1ccc2nc(-c3nccn3CCCN(C)C)ccc2c1 | 12.8 |
| Cc1cccc2c1nc(COCC(=O)O)n2-c1cnc(N)cn1 | 68.3 |
| Cn1nc2c(cc1=O)CN(Cc1coc(-c3cccc(F)c3)n1)CC2 | 90.3 |
| Cc1nnsc1C(=O)N1CC[C@H](c2ccccc2)[C@@H]2[C@H]1CCCCN2C | 7.29 |
| Cc1cc2n(n1)CCN(c1nc(N(C)C)nc3c1CCNC3)C2 | 36.7 |

| Compound | Percent Effect [%] |
| --- | --- |
| CN(C)c1cccc(C(=O)N2C[C@H]3CC[C@@H]2CN(C(=O)C2CCC2)C3)c1 | 18.4 |
| Cc1ccc(CN2CC[C@@H]3[C@@H](CO[C@H]3CN3CCN(C)CC3)C2)s1 | -11.1 |
| COc1ccsc1C(=O)Nc1cc(Br)c(=O)n(C)c1 | 109 |
| Cc1nc(N2CCCC2)nc2c1CCN(C(=O)C1CCCCC1)CC2 | 23.1 |
| O=C(NC[C@H]1OC[C@@H]2CCN(c3ccccn3)C[C@@H]21)c1ccco1 | -7.89 |
| CCCn1cc(NC(=O)c2cccc3cccnc23)ccc1=O | 75.9 |
| Cc1nnc(NC(=O)NCc2ccoc2)s1 | 7.69 |
| O=C1CC2(CCN(Cc3ccc(C(F)(F)F)nc3)CC2)CN1 | 15.4 |
| CCCn1cc(NC(=O)c2ccc(S(=O)(=O)CC)cc2)ccc1=O | 114 |
| Cc1nc(-c2ccc(CC(=O)N3CCN(C(=O)C4CC4)CC3)cc2)cs1 | 21.2 |
| CC(C)Cc1ccc(S(=O)(=O)Nc2ccc(=O)n(C)c2)cc1 | 91 |
| CN1CCN(C(=O)[C@@H]2CC[C@@H]3[C@@H](CCN3c3ncccn3)O2)CC1 | 14 |
| O=C(NCc1cccnc1N1CCc2ccccc2C1)c1cnc[nH]1 | 18.6 |
| CCn1nc2c(cc1=O)CN(Cc1nc3ccccc3c(=O)[nH]1)CC2 | 25 |
| CC(=O)Nc1ccc2nc(-c3nccn3C[C@@H]3CCCO3)ccc2c1 | 51.1 |
| N#Cc1ccsc1N1CCC(Sc2ccncc2)C1=O (stereo unspecified) | 53.1 |
| Cc1ccc(S(=O)(=O)NC(CO)CC(C)C)cc1N(C)C (stereo unspecified) | 43.4 |
| COc1ccccc1C1CC(=O)Nc2c1c(=O)[nH]n2C1CCCC1 (stereo unspecified) | 14.3 |
| O=S(=O)(CCCn1cncn1)Cc1ccc(F)cc1Cl | 109 |
| COc1cc(CCC(C)O)c(OC)c2c1OCO2 (stereo unspecified) | 0 |
| Cn1nc2c(cc1=O)CN(Cc1nc(N)c3ccccc3n1)CC2 | 43.5 |
| COCC(=O)N1C[C@H]2CNC[C@@]2(C(=O)NCc2snnc2C)C1 | 18.6 |
| Cc1nc(COC[C@]23COC[C@H]2CN(Cc2ccoc2)C3)cs1 | 22.6 |

| Compound | Percent Effect [%] |
| --- | --- |
| CN(C)C[C@H]1OC[C@@H]2CCN(C(=O)c3cccn3C)C[C@@H]21 | 9.43 |
| CCCC(=O)Nc1ccc2c(c1)C1(CCOCC1)CN2CCOC | 35.1 |
| Cc1cccc(CN2CC[C@@H]3[C@@H]2CCN3C(=O)c2cc(C)oc2C)n1 | 25.6 |
| O=C(c1ccsc1)N1C[C@@H]2CCN(C(=O)c3cccc(F)c3)[C@@H]2C1 | 11.7 |
| NC[C@H]1CC[C@H](C(NC(=O)c2ccccn2)c2ccccn2)CC1 (stereo partly specified) | 22.9 |
| CC(C)c1cc(NC(=O)CN2CCc3nn(C)c(=O)cc3C2)on1 | 78.8 |
| O=C(Cn1ccc2sccc2c1=O)NCc1ccc(F)cc1 | 5.43 |
| CC(C)CC(=O)N1CC[C@H]2N(C)CC[C@@]2(C(=O)Nc2cccnc2)CC1 | 11.7 |
| O=C(N[C@@H]1CN(Cc2ccc3c(c2)OCO3)[C@@H]2CCCO[C@@H]21)C1CC1 | 7.55 |
| Cc1cc(C(=O)Nc2cccn(Cc3ccccc3)c2=O)no1 | 23.9 |
| O=C(NCC1(O)CCC1)c1c(O)cc(F)cc1F | -2.17 |
| CC(C)CN1CCC(NCCNc2cccnc2)CC1 | 9.76 |
| Cc1noc([C@@H]2C[C@@H]3CCN(c4nnc(C)s4)C[C@H]3O2)n1 | 13.5 |
| CCN(CC1CCOCC1)C(=O)Cn1cccc(C(F)(F)F)c1=O | 13.2 |
| c1cncc(NCCCNC2CCSC2)c1 (stereo unspecified) | 28.6 |
| O=C(c1cccnc1)N1CCN2C[C@H](OCc3ccccc3)C[C@H]2C1 | 2 |
| COc1ccc(CN2C[C@@H]3OCCN(C)[C@@H]3C2)cc1 | 19.3 |
| O=S(=O)(c1cccs1)N1CC[C@H]2[C@H]1CCN2c1ncccn1 | 11.7 |
| Cc1cccc(CN2C[C@@H]3COC[C@]3(CNC(=O)C3CC3)C2)c1 | 11.9 |
